The source of these data is PubChem BioAssay (NCATS).

Inconclusive results are not listed. Where a call stands in place of a potency, no number is given. The source made the active and inactive calls. Unless noted, calls follow the shape of the dose curve; as a rule, active = well fitted curve in the direction sought with a large enough effect; inconclusive = small, poorly fitted or top-dose-only effect, or another doubt; inactive = no such curve, though single readings can be large or run the other way.

Tested on in one assay: not listed separately
The assay can be described thus: qHTS for differential inhibitors of proliferation of Plasmodium falciparum line HB3 (AID 1886).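 Also: parasites grown with compound for 72 h before SYBR Green readout.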 Also: potency is read from the fitted curve at half-maximal effect. As to conditions: Potency: Plasmodium falciparum HB3 proliferation inhibition; series mostly up to 28.7 µM.
With `N[C@@H](Cc1ccc(F)cc1)C(=O)O`, the Potency was 12.6 µM (active).
Still for that read-out and setting: under `O=c1onc2cnc3ccccc3n12` stands 5.62 µM (active); under `NC(N)=NC(N)=Nc1cccc(Cl)c1`, 8.91 µM (active); under `CCCC(=O)NCCc1c2n(c3ccc(OC)cc13)CCCc1ccccc1-2`, 11.2 µM (active).
Still for that read-out and setting: in the case of `C#CC(N)CCC(=O)O` (centres undefined) it was “inactive”.
On the same count and under the same terms, under `CCCn1c(=O)c2c(ncn2C)n(CCC)c1=O` stands “inactive”.
As to `O=C(N[C@@H](Cc1ccccc1)C(=O)CCl)OCc1ccccc1`, the Potency was 14.1 µM (active).
On to `Cn1c(=O)[nH]c2ncn(C)c2c1=O`, for which the Potency was 12.6 µM (active).
Still for that read-out and setting: in the case of `CC(=O)NNC(=O)N1Cc2ccccc2Oc2ccc(Cl)cc21` it was “inactive”; in that of `CNCCNS(=O)(=O)c1cccc2cnccc12`, “inactive”.
Same read-out and setting: in the case of `N#C/C(=C\c1ccc(O)c(O)c1)C(=O)NCCc1ccccc1` it was 11.2 µM (active); in that of `Nc1ccc(N2C(=O)c3ccccc3C2=O)c(Cl)c1`, “inactive”; in that of `Nc1ccc(CCNc2ncnc3c2ncn3C2OC(CO)C(O)C2O)cc1` (centres undefined), “inactive”.
Take `CCCCCCCC/C=C\CCCCCCCC(=O)NCCc1ccc(O)c(O)c1`: the Potency was 12.6 µM (active).
Take `COc1cc(C(O)CO)ccc1O` (centres undefined): the Potency entry was “inactive”.
Same read-out and setting: in the case of `Nc1nc2[nH]c(=O)cnc2c(=O)[nH]1` it was “inactive”.
Consider `CC1=C(/C=C/C(C)=C/C=C/C(C)=C\C(=O)O)C(C)(C)CCC1`, for which the Potency was 10 µM (active).
`COc1cc(N)c(Cl)cc1C(=O)OCCN1CCCCC1`: the Potency entry was “inactive”.
Take `N=S(=O)(O)Cc1noc2ccccc12`: the Potency result is “inactive”.

Tested on in the next assay: not listed separately
The experiment in a line: qHTS Assay for Modulators of Human Peripheral Myelin Protein 22 (PMP22) Expression/Activity (AID 1967; active = well fitted curve in the direction sought with a large enough effect in the signal ratio; the % refers to the signal ratio). Particulars: Cell-based PMP22 reporter, dual-color luciferase ratio, 0% = compound-free control cells, mouse Pmp22 promoter in mouse Schwann cells; series mostly up to 115 µM. In outline:
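Mouse MSC80 Schwann cells carrying Pmp22 promoter–green click beetle luciferase plus EF-alpha–red luciferase control, dosed 24 h at 37 °C. Dual-filter luminescence, overlap-corrected; %Activity from green/red ratio normalised to untreated cells, concentration-response curves fitted.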
For orientation: qHTS replaces the single test concentration by a dilution series.
Regarding `COC(=O)C(C)(N)Cc1ccc(O)cc1` (centres undefined), the result was inactive.
With `CC(=O)O[C@H]1CC2(C)[C@@H](C[C@@H](O)[C@H]3[C@@]4(C)CC[C@@H](O)[C@@H](C)[C@@H]4CC[C@@]32C)C1=C(CCC=C(C)C)C(=O)O` (some centres undefined), the result was inactive.
Take `CCCC[C@@]1(C2CCCC2)Cc2cc(OCC(=O)O)c(Cl)c(Cl)c2C1=O`: the result was inactive.
Turning to `C#CC(N)CCC(=O)O` (centres undefined), the result was inactive.
As to `Oc1cc2c(cc1O)C(c1ccccc1)CNCC2` (centres undefined), the result was inactive.
`Nc1ccc(CCNc2ncnc3c2ncn3C2OC(CO)C(O)C2O)cc1` (centres undefined): the outcome was inactive.

The target in another assay is Ferritin light chain (Equus caballus) (UniProt P02791). The assay can be described thus: qHTS Validation Assay for Identification of Novel General Anesthetics (AID 2323). As to conditions: horse apoferritin, anesthetic-site fluorescent probe displacement; series mostly up to 76.9 µM. In outline: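 Horse-spleen apoferritin (10 uM) in PBS with 50% saturated 1-aminoanthracene; compounds pin-transferred, 10 min at room temperature. Fluorescence read at 380/535 nm, normalized to free 1-AMA and 1-AMA/apoferritin values; four-parameter Hill fit.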
Sequence of Ferritin light chain (Equus caballus) (P02791 2-175 limits assumed): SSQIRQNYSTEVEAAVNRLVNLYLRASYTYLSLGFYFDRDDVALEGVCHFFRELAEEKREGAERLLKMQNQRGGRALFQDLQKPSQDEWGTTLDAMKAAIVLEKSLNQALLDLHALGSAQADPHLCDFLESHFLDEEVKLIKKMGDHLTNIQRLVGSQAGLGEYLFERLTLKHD
On to `CNC(=O)c1cc2c(cn1)[nH]c1ccccc12`, for which the Potency entry is “inactive”.
As to `COC(=O)C(C)(N)Cc1ccc(O)cc1` (centres undefined), the Potency result is “inactive”.
Turning to `CC(=O)O[C@H]1CC2(C)[C@@H](C[C@@H](O)[C@H]3[C@@]4(C)CC[C@@H](O)[C@@H](C)[C@@H]4CC[C@@]32C)C1=C(CCC=C(C)C)C(=O)O` (some centres undefined), the Potency entry is “inactive”.
Same read-out and setting: in the case of `NC(N)=NC(N)=Nc1cccc(Cl)c1` it was “inactive”; in that of `NCC(O)c1ccc(O)c(O)c1` (centres undefined), “inactive”; in that of `O=c1ccc2c(OCCCCc3ccccc3)c3ccoc3cc2o1`, “inactive”.
On the same count and under the same terms, in the case of `CCCC[C@@]1(C2CCCC2)Cc2cc(OCC(=O)O)c(Cl)c(Cl)c2C1=O` it was “inactive”.
On to `C#CC(N)CCC(=O)O` (centres undefined), for which the Potency result was “inactive”.
The same measure, in the same setting: under `CCCn1c(=O)c2c(ncn2C)n(CCC)c1=O` stands “inactive”.
On the same count and under the same terms, in the case of `COc1ccccc1N1CCN(CCCNc2c(C)c(=O)n(C)c(=O)n2C)CC1` it was “inactive”; in that of `O=C(N[C@@H](Cc1ccccc1)C(=O)CCl)OCc1ccccc1`, “inactive”; in that of `Nc1ccc(-c2ccc3ccccc3n2)cc1`, “inactive”.
Same read-out and setting: under `Oc1cc2c(cc1O)C(c1ccccc1)CNCC2` (centres undefined) stands “inactive”; under `Nc1ccc(N2C(=O)c3ccccc3C2=O)c(Cl)c1`, “inactive”.
Regarding `NC1(C(=O)O)CC1`, the Potency result is “inactive”.
Still for that read-out and setting: in the case of `O=S(=O)(c1cccc2c(Cl)cccc12)N1CCCNCC1` it was “inactive”; in that of `Fc1ccc(CN(C2=NCCN2)c2c(Cl)cccc2Cl)cc1`, “inactive”; in that of `COc1cc(N)c(Cl)cc1C(=O)OCCN1CCCCC1`, “inactive”.
In the case of `N=S(=O)(O)Cc1noc2ccccc12`, the Potency result was “inactive”.
